In the library only some 11% were active in any assay of this set; here they are far more common.
G9a block: G9a (human) methyltransferase inhibition; G9a H3K9 monomethylation, AlphaScreen, 2 h; Q96KQ7; Potency, µM (titrated, usually from 102 µM), for the others: top-dose activity, negative = inhibition, hits mostly inhibitors; hit rate 8.8% among 350,000; further: on the % scale 0 is the no-effect control and ±100 the full control effect; nearly all actives have a fitted effect of over 75% in size
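Using a bead-based AlphaScreen, monomethylated H3K9 product from 2 h room-temperature reactions (G9a 20 nM, peptide 500 nM, SAM 20 uM) was detected with 0.5 ug/mL rabbit anti-H3K9me1 antibody.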
L3MBTL1 block: L3MBTL1 (human) inhibition; Q9Y468; AlphaScreen L3MBTL1–H3K9me1 peptide binding; Potency, µM (highest dose often 57.1 µM), for the others: top-dose activity, negative = inhibition, usual class: inhibitors; hit rate 0.66% among 230,000; further: on the % scale 0 is the no-effect control and ±100 the full control effect; nearly all actives have a fitted effect of over 60% in size
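AlphaScreen assay: L3MBTL1 (50 nM final) was preincubated 30 min at room temperature with biotinylated H3(1-15)K9me1 peptide (75 nM final), then 30 min with library compounds; streptavidin donor and nickel chelate acceptor beads (10 ug/mL final) added, 30 min dark.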
JMJD2A Tudor inh: blocks the human JMJD2A Tudor domain. O75164. AlphaScreen JMJD2A-Tudor / H3K4me3 peptide binding. Potency, µM (highest dose often 114 µM), for the others: top-dose activity change, negative = inhibition, hits mostly inhibitors. hit rate 4.4% among 390,000. AID 504339; further: on the % scale 0 is the no-effect control and ±100 the full control effect; nearly all actives have a fitted effect of over 50% in size
Target sequence (O75164 whole entry, looked up, the tested form may be a part): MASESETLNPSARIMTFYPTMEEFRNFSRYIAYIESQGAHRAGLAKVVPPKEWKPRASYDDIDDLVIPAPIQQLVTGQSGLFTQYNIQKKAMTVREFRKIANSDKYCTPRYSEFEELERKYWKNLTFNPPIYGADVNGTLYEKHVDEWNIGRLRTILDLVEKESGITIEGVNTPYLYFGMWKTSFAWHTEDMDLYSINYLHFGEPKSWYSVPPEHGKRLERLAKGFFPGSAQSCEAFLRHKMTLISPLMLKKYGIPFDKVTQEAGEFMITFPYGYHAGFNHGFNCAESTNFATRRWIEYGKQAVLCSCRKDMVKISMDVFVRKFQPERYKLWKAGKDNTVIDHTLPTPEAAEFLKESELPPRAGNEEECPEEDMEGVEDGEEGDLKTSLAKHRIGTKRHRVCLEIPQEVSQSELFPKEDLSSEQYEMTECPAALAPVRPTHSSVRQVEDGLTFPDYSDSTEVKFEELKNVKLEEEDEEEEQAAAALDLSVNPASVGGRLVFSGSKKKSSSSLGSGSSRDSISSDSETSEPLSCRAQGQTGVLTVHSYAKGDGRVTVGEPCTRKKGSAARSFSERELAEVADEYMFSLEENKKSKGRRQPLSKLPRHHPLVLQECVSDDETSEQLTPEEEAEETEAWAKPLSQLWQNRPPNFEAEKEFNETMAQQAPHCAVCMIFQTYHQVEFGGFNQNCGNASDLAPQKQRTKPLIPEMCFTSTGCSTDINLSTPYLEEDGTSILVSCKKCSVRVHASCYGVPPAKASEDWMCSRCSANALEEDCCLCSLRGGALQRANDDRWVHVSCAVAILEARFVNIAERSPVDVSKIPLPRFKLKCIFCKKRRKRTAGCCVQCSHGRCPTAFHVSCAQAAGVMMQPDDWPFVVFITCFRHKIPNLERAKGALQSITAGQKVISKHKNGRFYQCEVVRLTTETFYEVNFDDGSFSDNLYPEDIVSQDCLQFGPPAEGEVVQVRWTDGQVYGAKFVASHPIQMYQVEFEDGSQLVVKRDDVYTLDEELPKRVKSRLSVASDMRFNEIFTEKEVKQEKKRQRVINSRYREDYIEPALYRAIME
HP1b binding inh: inhibitors of HP1-beta chromodomain binding to methylated histone tails | P83916 | AlphaScreen HP1-beta / biotin-H3K9me3 peptide binding | Potency, µM (highest dose often 114 µM), without a hit: at the top dose activity change, negative = inhibition, most hits filed as inhibitors | hit rate 0.56% among 390,000 | AID 540317; further: nearly all actives have a fitted effect of over 70% in size
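HP1-beta protein (50 nM final) preincubated 30 min at room temperature with biotinylated H3(1-18)K9me3 peptide (50 nM) in PBS pH 7.4, 0.01% Tween-20, then compound added for 30 min. AlphaScreen streptavidin donor/nickel chelate acceptor beads (10 ug/mL final), 30 min dark, luminescence read.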
BAZ2B block: inhibitors of human BAZ2B bromodomain. AlphaScreen BAZ2B-H3K14Ac peptide displacement. Potency, µM (titrated, usually from 114 µM), for the others: at the highest dose activity change, negative = inhibition, usual class: inhibitors. hit rate 4.4% among 360,000. AID 504333; further: on the % scale 0 is the no-effect control and ±100 the full control effect; nearly all actives have a fitted effect of over 60% in size
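AlphaScreen displacement of biotin-H3(5-23)K14Ac peptide (50 nM final) from BAZ2B (50 nM final) in PBS pH 7.4, 0.01% Tween-20; complex preformed 30 min RT, then compounds (top 110 uM) 30 min RT, beads 20 min dark.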
An asterisk follows results filed as active; ? = inconclusive; . = no result shown; [ ] = dose if it differs, or a comment. The call rests on the fitted dose curve; in most records, active means well fitted inhibition curve with a large enough effect; inconclusive means small, poorly fitted or top-dose-only effect; inactive means no such curve, though single readings can be large or run the other way. Potency means the concentration at half of the fitted maximal effect.

SMILES	G9a block	L3MBTL1 block	JMJD2A Tudor inh	HP1b binding inh	BAZ2B block
O=C(CSc1ncc(-c2ccc(F)cc2)[nH]1)N1CCCCC1	45µM*	1%	-26%	13%	?
Cc1cccc2cc(CN(CC3CCCO3)C(=O)c3ccco3)c(=O)[nH]c12 (configuration not stated)	50µM*	0%	-6%	36%	-29%
COc1cc(NC(=O)Cn2c(=O)ccc3cc(S(=O)(=O)N4CCCC4)ccc32)cc(OC)c1	6%[59 µM]	.	-15%	23%[57 µM]	-14%
CCN(CC)CCNC(=O)CCCCn1c(=S)[nH]c2c([nH]c3ccc(OC)cc32)c1=O	13µM*	-1%	4µM*	?	?
CN1CCN(C(=O)/C(=C/c2ccc(F)cc2)c2ccsc2)CC1	45µM*	-2%	1%	61%	-24%
CCc1nnc(NC(=O)CSc2ccc(-c3ccc(F)cc3)nn2)s1	45µM*	3%	.	.	-28%
CCn1nc(NS(=O)(=O)c2ccc([N+](=O)[O-])cc2)c2cc3ccccc3nc21	45µM*	.	-31%	32%	?
CC12CCC(C(=O)NCc3ccccn3)(OC1=O)C2(C)C (configuration not stated)	?	.	?	19%	79µM*
COc1ccc(N2CCN(C(=O)COC(=O)c3cccc(S(=O)(=O)Nc4cccc(C)c4)c3)CC2)cc1	10µM*	-20%	?	-25%	-36%
CCOc1ccc(C(=S)N2CCN(C)CC2)cc1	40µM*	-4%	-4%	-2%	-19%
COc1ccc(NC(=O)/C(C#N)=C/c2ccc(-c3ccccc3C(=O)O)o2)cc1	-6%	4%	-31%	13%	-21%
CCCc1nc2ccccc2c(=O)n1/N=C/c1ccccc1O	12%	-5%	-19%	50%	-5%
COc1ccc(-n2c(O)c(/C=N/Nc3nc(C)cc(C)n3)c3ccccc3c2=O)cc1OC	-23%	-5%	-24%	28%	-23%
Cc1ccc(C)n1-c1cccc(C(=O)Nc2ccccc2)c1	.	.	-21%	20%	-38%
CCn1c2ccccc2c2nc3cc(S(=O)(=O)N4CCOCC4)ccc3nc21	2.2µM*	14%	-9%[57.1 µM]	?	1%
O=C(CN1CCCc2ccccc21)NC(=O)NC1CCCCC1	71µM*	?	32µM*	?	?
CCSc1nc(-c2ccco2)ccc1C#N	?	.	?	35%	1%
O=c1[nH]c2c(cc1CNCCN1CCOCC1)c(-c1cccc(F)c1)nn2-c1ccccc1	1%	-3%	.	.	3%
O=C(NC(=S)Nc1ccc(N2CCOCC2)cc1)c1ccco1	?	-6%	-29%	-15%	-5%
Nc1nc(-c2cccs2)c(CC(=O)O)s1	40µM*	.	-34%	23%	0%
COc1ccc(/C=N/NC(=O)c2cccnc2)cc1CN1CCCc2ccccc21	?	.	35µM*	45µM*	40µM*
C=C(C)C(=O)Nc1cccc(C2=NOC3(C2)C[C@H](C(N)=O)N(C(=O)COc2ccc(Cl)cc2)C3)c1 (some centres not stated)	?	.	10µM*	10µM*	6.3µM*
NC(=S)N/N=C/c1ncc(C(F)(F)F)cc1Cl	-28%	?	?	42%	50µM*
COc1ccccc1NC(=O)C1=C(C)Nc2c(C(=O)Nc3cccc(C)c3)cnn2C1c1ccccc1Cl (configuration not stated)	-16%[59 µM]	.	-31%	-9%	0%[57.1 µM]
Cc1ccc(C(=O)N2c3ccc(F)cc3CCC2C)o1 (configuration not stated)	-8%[59 µM]	1%	-12%	34%	2%
SMILES	G9a block	L3MBTL1 block	JMJD2A Tudor inh	HP1b binding inh	BAZ2B block
Cc1[nH]c2ccccc2c1C(=O)CSc1nc2ccccc2[nH]1	48%[12.7 µM]	-7%	-19%	55%	-1%
COCc1c(C(=O)NC(C)c2ccc(S(N)(=O)=O)cc2)oc2ccccc12 (configuration not stated)	24%	.	-6%	6%	8%
Cc1c(C(=O)O)cccc1[N+](=O)[O-]	2%[0.501 µM]	0%	-8%	22%	?
CNc1nc(C23CC4CC(CC(C4)C2)C3)cs1	32µM*	.	-20%	-5%	-3%
C=CCn1c(CNS(=O)(=O)c2ccc(F)cc2)n[nH]c1=S	23%[12.7 µM]	.	13µM*	51%	-3%
CCc1ccc(CNC(=O)C2Cc3cc(S(=O)(=O)N4CCCCCC4)ccc3N2C(C)=O)cc1 (configuration not stated)	8%[59 µM]	.	-6%	3%	-3%
CCCCc1nn2c(=O)cc(COC(=O)c3cccs3)nc2s1	6%[59 µM]	.	-17%	-24%	-3%
COc1cc(-c2ccc(N=Nc3ccc4c(S(=O)(=O)O)cc(S(=O)(=O)O)c(N)c4c3O)c(OC)c2)ccc1N=Nc1ccc2c(S(=O)(=O)O)cc(S(=O)(=O)O)c(N)c2c1O	7.1µM*	.	.	.	.
O=C(c1ccccc1-n1cccn1)N1CCc2c([nH]c3ccccc23)C1c1ccccn1 (configuration not stated)	?	-15%	?	-23%	?
CCN1C(=O)/C(=C\c2ccc3c(c2)OCO3)C(C(=O)OC)=C1C	50µM*	-10%	-34%[57.1 µM]	?	?
COc1ccc(-c2cn3c(n2)sc2cc(C(=O)NCCCN4CCCCCC4)ccc23)cc1	-7%[59 µM]	.	-27%	9%	-2%
O=[N+]([O-])c1ccc(N2CCN(Cc3ccc4c(c3)OCO4)CC2)nc1	.	-13%	?	1%	?
CC(C)(CCC(=S)N1CCOCC1)C1CCCCC1	8.9µM*	13%	1%	-20%	2%
COc1ccc(-n2c(O)c(/C=N/NS(=O)(=O)c3cc(C)ccc3C)c3ccccc3c2=O)cc1OC	?	-13%	50µM*	-26%	45µM*
Cc1ccc(NC(=O)c2cnc(SCC(=O)N3CCOCC3)n(C)c2=O)cc1C	-3%[59 µM]	.	-7%	16%	-1%
O=S(=O)(c1ccc(Cl)c(NC(=S)N/N=C/c2ccc(O)cc2)c1)N1CCOCC1	1.4µM*	-16%	?	-23%	-38%
O=c1c(OC2OC(CO)C(O)C(O)C2OC2OC(CO)C(O)C(O)C2OC2OC(CO)C(O)C(O)C2O)c(-c2ccc(O)c(O)c2)oc2cc(O)cc(O)c12 (configuration not stated)	?	.	32µM*	-9%	?
CN(C(=O)COC(=O)/C=C/c1ccc(C(F)(F)F)cc1)C1CCS(=O)(=O)C1 (configuration not stated)	-9%[12.7 µM]	.	-8%	17%	-3%
Cc1ccc(CCNC(=O)C2CCC(=O)N(Cc3ccccc3F)C2)o1 (configuration not stated)	79µM*	.	?	25%	-24%

High-throughput results from PubChem.
